Rows were chosen to be rich in hits. Some 0.88% of all compounds tested hit in one or more screens of this group.
APE1 inh = inhibitors of human APE1 endonuclease; Potency, µM (doses to about 65.8 µM), for the others: top-dose activity change, negative = inhibition, usual class: inhibitors; AID 2517; 350,000 compounds, 0.35% hits; recombinant APE1, TAMRA/BHQ-2 abasic DNA cleavage fluorescence; P27695;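 further: plate controls were vehicle for no effect and reference inhibitor for full effect; nearly all actives have a fitted effect of over 55% in size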
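Readout is kinetic fluorescence (ex 525, em 598 nm) from cleavage of 50 nM TAMRA/BHQ-2 THF abasic duplex by 0.75 nM APE1, compound added 15 min beforehand at RT.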
BLM inh = blocks DNA unwinding by human BLM helicase | recombinant BLM DNA unwinding, fluorescence dequenching | Potency, µM (titrated, usually from 56.1 µM), without a hit: at the top dose activity change, negative = inhibition, most hits filed as inhibitors | 350,000 compounds, 0.2% hits | AID 2528;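 further: plate controls were vehicle for no effect and no enzyme for full effect; nearly all actives have a fitted effect of over 35% in size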
RECQ1 helicase = inhibitors of human RECQ1 DNA helicase; P46063; RECQ1 DNA unwinding, red fluorescence kinetic read; Potency, µM (series often up to 57.3 µM), inactives show top-dose activity, negative = inhibition, usual class: inhibitors; 240,000 compounds, 0.54% hits; AID 2549;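 further: plate controls were vehicle for no effect and no enzyme for full effect; nearly all actives have a fitted effect of over 30% in size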
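50 nM RECQ1T1 preincubated 15 min with compound in Tris pH 8.0 buffer with MgCl2, DTT, Tween-20 and 2.5 ug/ml poly(dI-dC); started with 200 nM TAMRA/BHQ-2 forked duplex and 2 mM ATP. Unwinding read as fluorescence (525/598 nm), two reads 2 h apart.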
ERG Ets-DNA blk = ERG Ets/DNA interaction inhibition; 370,000 compounds, 0.028% hits; AID 624246; Potency, µM (series often up to 76.9 µM), without a hit: top-dose FP activity, negative = inhibition, actives largely listed as inhibitors; fluorescence polarization, His-ERG Ets domain / labelled DNA; active means well fitted inhibition curve with a large enough effect in the polarisation, with a control signal flat; inconclusive means small, poorly fitted or top-dose-only effect, or effect the other way, or a change in a side signal; inactive means no such curve, though single readings can be large or run the other way; the % refers to the polarisation;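 further: polarization taken with two DNA probes labelled with fluorescein and Texas red; % of control where 0% means no effect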
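His-tagged ERG Ets domain (1 uM in the protein solution; 300mM KCl, 50mM Tris-HCl, 1mM EDTA, 1mM DTT, pH 7.5) received compound, then a probe mix of 5 nM fluorescein-DNA and 100nM Texas-615-DNA. Fluorescence polarization was read for both dyes.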
GCN5L2 inh = GCN5L2 (KAT2A) acetyltransferase inhibition | Q92830 | GCN5L2 HAT assay, ThioGlo1 CoA-SH fluorescence | Potency, µM (titrated, usually from 58.9 µM), inactives show top-dose activity change, negative = inhibition, most hits filed as inhibitors | 390,000 compounds, 0.21% hits; further: on the % scale 0 is the no-effect control and ±100 the full control effect
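GCN5L2 (20 nM) in 50mM HEPES pH 7.5, 0.1mM EDTA, 0.01% Tween-20 preincubated 15 min with compounds at room temperature. Reaction started with H3(1-25) 75uM, acetyl-CoA 70uM, ThioGlo1 50uM; CoA-thiol fluorescence (Ex340/Em540) read at 0 and 20 min.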
WRN helicase inh = WRN helicase (human) inhibition; Q14191; WRN helicase unwinding, fluorescent forked duplex, kinetic; Potency, µM (titrated, usually from 114 µM), without a hit: at the highest dose activity change, negative = inhibition, actives largely listed as inhibitors; 360,000 compounds, 0.46% hits; AID 651768; further: on the % scale 0 is the no-effect control and ±100 the full control effect; nearly all actives have a fitted effect of over 55% in size
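Kinetic fluorescence helicase assay: unwinding of a quenched forked DNA duplex (100 nM final) with 2 mM ATP final raises red fluorescence (525/598 nm). Compounds sat 15 min at room temperature with 20 nM WRN beforehand.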
Starred values were filed as active, the others as inactive; i = inactive; ? = inconclusive; . = no result shown; ! = a repeat was not active; [ ] = remark or other dose. Unless noted, the call rests on the fitted dose curve; in most records, active means well fitted curve in the direction sought with a large enough effect; inconclusive means small, poorly fitted or top-dose-only effect, or another doubt; inactive means no such curve, though single readings can be large; an effect the other way counts as inactive or inconclusive. Potency means the concentration at half of the fitted maximal effect.

SMILES	APE1 inh	BLM inh	RECQ1 helicase	ERG Ets-DNA blk	GCN5L2 inh	WRN helicase inh
C/C(=N\Nc1ccc(C(=O)O)cc1)c1ccc(Br)cc1	25.1µM*	0.3%	i	3.0%	-10.3%	-13.6%
Cc1cnc(C(=O)OCc2nc3ccsc3c(=O)[nH]2)cn1	-36.4%	.	.	8.0%	-13.5%	50.1µM*
Clc1ccc(N=c2ssnc2Cl)cc1	2.1%	2.6%	i	-0.9%	14.1µM*	79.4µM*
CCOc1cccc(NC(=O)c2sc3nc(-c4ccc(F)cc4)ccc3c2N)c1	.	-2.5%	.	-0.7%	35.5µM*	.
CC1(C)Cc2c(c(-c3ccco3)[nH]c(=O)c2C#N)CS1	-8.7%	-1.7%	31.6µM*	-17.0%	-3.9%	-25.4%
CNc1nc2c(N)ncnc2n1[C@@H]1O[C@@H]2COP(=O)(O)O[C@H]2[C@H]1O	-5.9%	-1.9%	-12.4%	.	0.8%	.
CC1CCN(c2nc3c(S(=O)(=O)c4cccc(Cl)c4)nnn3c3ccsc23)CC1	.	-8.7%	.	-1.0%	-5.7%	.
CC(C)[C@@H](CC(=O)N[C@@H]1CCCC[C@H]1C(=O)N[C@H](CC(=O)N[C@@H](CCC(=O)O)CC(=O)O)Cc1c[nH]c2ccccc12)NC(=O)C[C@H](Cc1c[nH]c2ccccc12)NC(=O)[C@@H]1CCCC[C@H]1N	-0.1%	1.3%	-8.9%	.	.	.
O=C(O)C1Nc2c(cccc2C(F)(F)F)C2C=CCC12 (centres undefined)	16.8µM*	-7.1%	.	.	?	.
C[C@@H]1O[C@H](O[C@@H]2[C@H](C)O[C@H](O[C@@H]3[C@H](C)O[C@H](O[C@H]4CC[C@]5(C)[C@@H](CC[C@@H]6[C@H]5C[C@@H](O)[C@]5(C)[C@@H](C7=CC(=O)OC7)CC[C@]65O)C4)C[C@@H]3O)C[C@@H]2O)C[C@H](O)[C@@H]1O	-1.4%[21 µM]	2.8%[21.4 µM]	-9.2%[25.9 µM]	.	4.9%[21.4 µM]	.
O=C(Nc1nc2ccccc2s1)c1cc(-c2ccco2)nc2ccccc12	5.3%	4.5%	-6.7%	6.3%	-24.7%	50.1µM*
Cc1ccc(CNC(=O)C2CCN(c3nc4ccccc4n(C)c3=O)CC2)cc1	.	-3.8%	.	2.2%	-0.3%	.
NC(=O)C1CCN(C(=O)CC(c2ccccc2)c2ccccc2)CC1	7.9%	-2.5%	.	-1.0%	31.6µM*	10.0%
COc1c(-c2coc3cc4c(cc3c2=O)CC(OC(C)=O)C(C)(C)O4)ccc2c1C=CC(C)(C)O2 (centres undefined)	22.4µM*	-3.2%	-4.8%	.	-8.3%	.
CCn1c(C)c(CS(=O)(=O)c2ccccc2)[nH]c1=O	12.4%	0.2%	i	-0.7%	-29.3%	17.8µM*
O=C(CSc1ccccc1)Nc1nc2ccccc2[nH]1	-2.9%	-8.0%	-0.7%	12.2%	-14.2%	-2.8%[57.1 µM]
COC(=O)c1ccc(NC(=O)C(=O)NCC(c2cccnc2)N2CCc3ccccc32)cc1 (centres undefined)	.	2.3%	.	-0.1%	-3.4%	.
N#C/C(=C\c1ccc(N2CCOCC2)c([N+](=O)[O-])c1)c1nc2ccccc2[nH]1	?	-19.1%	10.0%	.	-3.8%	-34.4%
O=C(c1ccc(N2C(=O)C3C4CC(C(Br)C4Br)C3C2=O)cc1)N1CCCCC1 (centres undefined)	?	-2.9%	.	-0.2%	0.794µM*	-24.1%
COc1cccc(N2CCN(C(=O)Cn3c(-c4cccs4)cc4ccccc43)CC2)c1	.	-2.9%	.	3.1%	-12.6%	.
Cc1ccc(S(=O)(=O)N(C(=O)c2ccco2)c2cc3sc(=O)oc3c3ccccc23)cc1	-3.9%	-7.3%	i	5.5%	?	56.2µM*
Cc1c(N2C(=O)/C(=C\c3ccc(N(C)C)cc3)N(C)C2=S)c(=O)n(-c2ccccc2)n1C	-4.0%	-7.8%	28.2µM*	?	-7.1%	?
Cc1ccc(/C=C2\SC(=S)N(CCC(=O)NNC(=O)c3ccc(O)cc3)C2=O)cc1	13.3%	-4.5%	.	18.9%	-6.7%	-5.2%[57.1 µM]
O=C(O)c1cccc(CN2C(=O)SC(Nc3cccc4ccccc34)C2=O)c1 (centres undefined)	-0.1%	-4.1%	-7.1%	16.5%	14.1µM*	-1.2%
COc1ccc2c(=O)c3c(=O)n(Cc4ccco4)c(-c4ccco4)nc3oc2c1	?	-26.4%	1.8%	5.6%	-5.5%	44.7µM*
SMILES	APE1 inh	BLM inh	RECQ1 helicase	ERG Ets-DNA blk	GCN5L2 inh	WRN helicase inh
C[C@@H](c1ccccc1)N1C[C@@H](COCc2ccccc2)Oc2cc(N3CC[C@@H](N(C)C)C3)ccc2S1(=O)=O	.	.	.	.	.	-2.8%
Cc1ccc2nc(/C(C#N)=C/c3ccc(O)c(O)c3)[nH]c2c1	6.4%	20µM*	.	17.7%	-3.3%	44.7µM*
O=C1/C(=C\c2ccc(O)c(O)c2)SC(=S)N1Cc1ccccc1	-12.4%	-11.9%	.	160.4%	-25.0%	11.2µM*
CC(=O)N[C@@H](CCC(=O)O)C(=O)O	.	4.9%	.	.	6.5%	.
CCOc1cc(/C=C2\C(=O)N(Cc3ccc(C)cc3)C(C)=C2C(=O)OC)ccc1O	-2.2%	-13.3%	-0.7%	3.4%	?	79.4µM*
O=C(Nc1cccc([N+](=O)[O-])c1)c1ccc2nc(N3C(=O)CCC3=O)sc2c1	10.8%	-3.8%	i	4.8%	?	44.7µM*
Cc1ccc(C)c(S(=O)(=O)NCC(c2ccco2)S(=O)(=O)c2ccc(F)cc2)c1 (centres undefined)	.	-3.4%	.	0.5%	-8.5%	.
COc1ccc(C(=O)N2C(=S)NC(=O)/C2=C\c2ccc(C)cc2)cc1	-1.2%	?	-8.3%	0.5%	?	50.1µM*
O=C(C[C@@H]1C/C=C\C[C@H](NC(=O)OCC2c3ccccc3-c3ccccc32)C(=O)OC[C@H]2CCCN2C1=O)NCCO	10.6µM*	.	.	-6.5%	-3.5%	2.2%
O=C(NCCc1ccc(F)cc1)C1CCCO1 (centres undefined)	150µM*	-28.6%	.	-3.4%	-4.3%	2.8%
O=C(O)c1ccccc1-c1oc2cc(O)ccc2c(=O)c1Oc1ccccc1	-1.9%	-1.4%	-0.2%	.	.	.
COc1cc(CNC(=O)c2ccc3c(c2)c(C)c(C)n3Cc2cccc(C)c2)cc(OC)c1OC	.	-10.2%	.	-19.6%	13.7%	.
O=c1[nH]c2cc3c(cc2cc1CN(Cc1cccnc1)Cc1nnnn1Cc1ccco1)OCCO3	?	?	?	-0.9%	-20.6%	56.2µM*
COc1ccc(Nc2ncc3c(n2)CCN(Cc2cccc(F)c2F)C3)c(OC)c1	.	-2.9%	.	-4.9%	-5.8%	.
COCc1cc(C)nc(SCC(=O)Oc2ccccc2)c1C#N	-4.0%	-5.9%	-2.7%	1.3%	-12.5%	0.3%
O=C(c1ccc(Cl)cc1)C1CCN(C(=O)C2CC2)CC1	17.4%	0.1%	-9.2%	-1.4%	14.1µM*	-0.3%
NS(=O)(=O)c1ccc(N=Nc2c(O)c(C(=O)O)cc3ccccc23)cc1	-6.6%	-13.3%	-22.7%	1.4%	-8.2%	-9.2%[11.6 µM]
Cc1cc(-c2ccc(N=Nc3c(S(=O)(=O)O)cc4cc(S(=O)(=O)O)cc(N)c4c3O)c(C)c2)ccc1N=Nc1c(S(=O)(=O)O)cc2cc(S(=O)(=O)O)cc(N)c2c1O	0.474µM*	-82.5%	.	.	11.2µM*	.

High-throughput results from PubChem.
